# Experimental data published in the supplement of paper PMC12067093, “Discovery and optimisation of a covalent ligand for TRIM25 and its application to targeted protein ubiquitination” (Chemical Science, 2025).
# Of roughly 21,000 targets only a part is listed; those with the largest changes were picked by preference.
# Compound: Cc1cc(ccc1-c1ccccc1)C(=O)N1CCCN(CC1)C(=O)CCl [compound 10]
# Experiment: probe-labelled cysteine peptide fold change vs DMSO (competition) (log2 fold change); higher = less target engagement (more negative = stronger competition)
# Conditions: THP-1, incubation time: 4 h
# 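Further: competitive profiling in live THP-1 cells: cysteine peptides tagged with an iodoacetamide desthiobiotin (IA-DTB) probe, intensity after compound treatment relative to DMSO-treated cells.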
# UniProt Q86YQ8, sequence (Q86YQ8 whole entry, looked up): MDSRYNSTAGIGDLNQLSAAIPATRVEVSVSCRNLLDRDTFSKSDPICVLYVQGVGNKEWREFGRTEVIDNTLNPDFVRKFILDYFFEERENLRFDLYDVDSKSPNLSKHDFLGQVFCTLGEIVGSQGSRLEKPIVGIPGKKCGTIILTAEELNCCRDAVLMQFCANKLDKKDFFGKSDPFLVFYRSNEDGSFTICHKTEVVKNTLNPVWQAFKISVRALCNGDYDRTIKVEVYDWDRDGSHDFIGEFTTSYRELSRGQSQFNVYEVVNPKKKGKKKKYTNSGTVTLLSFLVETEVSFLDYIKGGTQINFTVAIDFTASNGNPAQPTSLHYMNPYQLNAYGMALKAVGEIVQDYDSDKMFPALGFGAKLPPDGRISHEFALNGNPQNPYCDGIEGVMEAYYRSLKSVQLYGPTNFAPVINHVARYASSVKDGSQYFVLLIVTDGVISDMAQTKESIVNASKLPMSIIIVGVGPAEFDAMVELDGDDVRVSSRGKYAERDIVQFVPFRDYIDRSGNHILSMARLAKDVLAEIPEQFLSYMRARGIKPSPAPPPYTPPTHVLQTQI
# UniProt Q14999, sequence (Q14999 whole entry, looked up): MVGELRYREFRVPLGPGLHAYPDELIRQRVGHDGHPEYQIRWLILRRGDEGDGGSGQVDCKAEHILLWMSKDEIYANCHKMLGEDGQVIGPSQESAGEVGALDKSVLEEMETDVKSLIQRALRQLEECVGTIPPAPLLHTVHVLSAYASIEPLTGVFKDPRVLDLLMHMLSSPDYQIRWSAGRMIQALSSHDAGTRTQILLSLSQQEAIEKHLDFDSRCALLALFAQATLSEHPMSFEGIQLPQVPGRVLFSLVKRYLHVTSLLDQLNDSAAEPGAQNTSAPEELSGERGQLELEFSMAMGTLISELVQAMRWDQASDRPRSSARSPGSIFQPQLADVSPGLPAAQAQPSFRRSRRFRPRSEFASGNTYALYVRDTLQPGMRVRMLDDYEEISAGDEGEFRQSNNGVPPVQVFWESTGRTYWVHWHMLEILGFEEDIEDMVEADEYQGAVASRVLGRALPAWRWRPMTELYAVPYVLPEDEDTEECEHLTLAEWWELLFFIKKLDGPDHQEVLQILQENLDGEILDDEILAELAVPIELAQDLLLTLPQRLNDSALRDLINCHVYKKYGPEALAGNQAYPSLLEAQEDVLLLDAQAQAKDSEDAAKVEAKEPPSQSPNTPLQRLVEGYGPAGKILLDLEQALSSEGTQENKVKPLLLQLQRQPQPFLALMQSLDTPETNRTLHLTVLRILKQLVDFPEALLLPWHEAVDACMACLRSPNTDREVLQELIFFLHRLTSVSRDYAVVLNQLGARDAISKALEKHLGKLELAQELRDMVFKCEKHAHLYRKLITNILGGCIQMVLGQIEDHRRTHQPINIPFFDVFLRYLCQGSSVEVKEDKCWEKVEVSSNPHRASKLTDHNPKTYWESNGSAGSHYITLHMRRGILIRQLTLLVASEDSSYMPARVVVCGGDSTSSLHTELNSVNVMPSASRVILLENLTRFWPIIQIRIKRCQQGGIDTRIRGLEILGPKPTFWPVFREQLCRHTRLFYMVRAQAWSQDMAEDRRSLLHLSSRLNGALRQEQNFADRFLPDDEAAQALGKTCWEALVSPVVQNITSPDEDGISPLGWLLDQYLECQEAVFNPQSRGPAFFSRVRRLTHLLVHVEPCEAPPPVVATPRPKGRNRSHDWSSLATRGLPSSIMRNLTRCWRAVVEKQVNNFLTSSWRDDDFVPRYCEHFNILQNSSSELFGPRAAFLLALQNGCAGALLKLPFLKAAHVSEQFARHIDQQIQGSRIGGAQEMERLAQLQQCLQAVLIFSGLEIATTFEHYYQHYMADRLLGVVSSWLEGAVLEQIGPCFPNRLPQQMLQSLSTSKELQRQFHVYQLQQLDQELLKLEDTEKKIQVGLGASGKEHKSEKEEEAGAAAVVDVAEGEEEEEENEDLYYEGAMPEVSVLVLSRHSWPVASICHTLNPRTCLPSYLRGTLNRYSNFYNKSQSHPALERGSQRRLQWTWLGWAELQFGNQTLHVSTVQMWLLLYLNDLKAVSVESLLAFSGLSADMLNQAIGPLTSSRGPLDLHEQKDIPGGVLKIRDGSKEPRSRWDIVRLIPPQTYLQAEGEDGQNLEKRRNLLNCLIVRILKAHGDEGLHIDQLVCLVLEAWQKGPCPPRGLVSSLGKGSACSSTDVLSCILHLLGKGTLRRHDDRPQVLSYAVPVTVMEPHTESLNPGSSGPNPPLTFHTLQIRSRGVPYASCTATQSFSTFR
# UniProt P52429, sequence (P52429 whole entry, looked up): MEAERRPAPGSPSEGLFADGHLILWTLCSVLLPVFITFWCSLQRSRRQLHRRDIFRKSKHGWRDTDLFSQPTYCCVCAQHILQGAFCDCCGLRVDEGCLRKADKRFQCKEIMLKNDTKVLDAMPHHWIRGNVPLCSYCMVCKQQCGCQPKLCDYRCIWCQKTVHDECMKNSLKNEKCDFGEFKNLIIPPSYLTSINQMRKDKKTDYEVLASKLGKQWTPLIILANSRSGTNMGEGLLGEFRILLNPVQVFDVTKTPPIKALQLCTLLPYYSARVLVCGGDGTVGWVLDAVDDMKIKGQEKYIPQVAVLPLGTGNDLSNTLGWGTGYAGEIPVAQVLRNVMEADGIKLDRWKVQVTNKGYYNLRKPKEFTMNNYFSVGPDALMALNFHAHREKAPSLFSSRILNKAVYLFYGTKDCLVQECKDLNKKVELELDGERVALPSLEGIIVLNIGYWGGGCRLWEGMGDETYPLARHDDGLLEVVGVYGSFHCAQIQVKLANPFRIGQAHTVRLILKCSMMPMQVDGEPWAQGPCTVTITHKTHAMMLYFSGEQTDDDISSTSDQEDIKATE
# UniProt Q8NHQ9, sequence (Q8NHQ9 whole entry): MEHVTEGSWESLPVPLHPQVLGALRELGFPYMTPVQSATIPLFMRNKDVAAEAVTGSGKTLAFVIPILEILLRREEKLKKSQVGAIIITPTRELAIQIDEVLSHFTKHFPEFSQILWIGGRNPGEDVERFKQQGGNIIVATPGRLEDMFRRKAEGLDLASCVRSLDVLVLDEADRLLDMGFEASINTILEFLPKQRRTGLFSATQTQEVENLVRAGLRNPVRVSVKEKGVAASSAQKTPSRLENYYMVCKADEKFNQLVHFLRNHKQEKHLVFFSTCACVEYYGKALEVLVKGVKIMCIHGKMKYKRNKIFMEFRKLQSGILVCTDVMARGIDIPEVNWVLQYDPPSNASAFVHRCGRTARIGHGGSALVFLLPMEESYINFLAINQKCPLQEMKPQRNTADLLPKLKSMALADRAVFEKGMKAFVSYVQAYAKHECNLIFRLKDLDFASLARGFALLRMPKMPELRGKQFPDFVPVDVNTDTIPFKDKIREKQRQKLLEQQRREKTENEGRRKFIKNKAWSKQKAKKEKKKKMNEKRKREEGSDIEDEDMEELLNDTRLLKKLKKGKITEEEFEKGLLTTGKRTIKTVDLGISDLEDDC
# UniProt P35222, sequence (P35222 whole entry, looked up): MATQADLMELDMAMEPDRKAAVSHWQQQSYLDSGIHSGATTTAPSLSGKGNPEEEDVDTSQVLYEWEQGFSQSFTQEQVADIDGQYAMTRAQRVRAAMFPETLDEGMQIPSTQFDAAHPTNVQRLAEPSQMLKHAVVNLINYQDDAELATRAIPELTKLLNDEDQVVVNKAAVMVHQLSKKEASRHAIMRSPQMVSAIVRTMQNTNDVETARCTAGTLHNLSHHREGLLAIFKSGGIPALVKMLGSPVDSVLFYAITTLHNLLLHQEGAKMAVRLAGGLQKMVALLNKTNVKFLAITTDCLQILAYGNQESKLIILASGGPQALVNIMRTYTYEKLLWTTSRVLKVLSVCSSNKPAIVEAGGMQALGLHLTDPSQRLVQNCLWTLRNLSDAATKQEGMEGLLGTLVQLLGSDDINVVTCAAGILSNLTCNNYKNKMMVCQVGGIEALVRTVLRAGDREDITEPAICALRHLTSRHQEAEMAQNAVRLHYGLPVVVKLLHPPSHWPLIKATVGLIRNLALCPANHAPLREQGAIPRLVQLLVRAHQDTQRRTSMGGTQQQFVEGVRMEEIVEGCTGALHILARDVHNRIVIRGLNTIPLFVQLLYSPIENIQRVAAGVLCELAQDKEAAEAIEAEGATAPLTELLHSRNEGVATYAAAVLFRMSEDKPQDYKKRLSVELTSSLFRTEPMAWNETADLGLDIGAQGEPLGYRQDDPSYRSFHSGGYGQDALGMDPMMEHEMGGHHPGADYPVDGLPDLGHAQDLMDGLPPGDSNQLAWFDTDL
# UniProt Q7Z3D6, sequence (Q7Z3D6 whole entry, looked up): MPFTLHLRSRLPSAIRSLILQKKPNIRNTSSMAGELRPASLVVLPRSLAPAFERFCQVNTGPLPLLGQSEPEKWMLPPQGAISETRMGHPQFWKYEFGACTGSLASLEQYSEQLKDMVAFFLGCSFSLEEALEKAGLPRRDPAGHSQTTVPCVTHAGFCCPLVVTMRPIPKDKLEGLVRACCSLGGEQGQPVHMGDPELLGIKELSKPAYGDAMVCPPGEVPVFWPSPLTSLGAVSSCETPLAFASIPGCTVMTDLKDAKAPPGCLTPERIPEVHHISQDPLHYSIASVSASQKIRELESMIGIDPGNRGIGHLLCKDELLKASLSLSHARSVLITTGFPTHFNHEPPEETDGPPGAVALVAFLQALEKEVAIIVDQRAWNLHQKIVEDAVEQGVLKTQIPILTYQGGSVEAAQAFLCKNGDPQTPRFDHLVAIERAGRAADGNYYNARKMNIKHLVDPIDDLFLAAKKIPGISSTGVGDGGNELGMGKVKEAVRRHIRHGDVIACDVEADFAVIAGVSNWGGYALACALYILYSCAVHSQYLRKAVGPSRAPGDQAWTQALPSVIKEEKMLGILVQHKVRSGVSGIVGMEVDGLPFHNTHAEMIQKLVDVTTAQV
# UniProt P21291, sequence (P21291 whole entry, looked up): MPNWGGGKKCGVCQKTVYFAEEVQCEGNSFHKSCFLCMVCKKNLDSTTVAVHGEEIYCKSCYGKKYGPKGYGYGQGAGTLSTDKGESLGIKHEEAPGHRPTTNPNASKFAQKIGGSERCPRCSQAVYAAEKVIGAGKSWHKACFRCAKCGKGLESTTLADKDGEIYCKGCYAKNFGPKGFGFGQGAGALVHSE
Target,probe-labelled cysteine peptide fold change (10 µM),probe-labelled cysteine peptide fold change (50 µM)
DBNL_Q9UJU6-3_256_NEQGSTCASLQESAVHPR (UniProt Q9UJU6),-0.341,-0.167
CRYZL1_O95825_302_YLCILK (UniProt O95825),-0.195,-0.442
CMTM3_Q96MX0_38_AFLCSLK (UniProt Q96MX0),-0.91,-3.05
DIP2A_Q14689_6_GCPLEAAPLPAEVR (UniProt Q14689),-0.41,-2.19
DDX46_Q7L014_646_ASYPCMSLHGGIDQYDR (UniProt Q7L014),-0.0173,0.231
CNOT4_O95628_175_AIQCVNNVVVDGR (UniProt O95628),-0.0308,-0.303
CTNNA1_P35221_461_MSASQLEALCPQVINAALALAAK (UniProt P35221),0.108,0.332
CNPY2_Q9Y2B0_28_SQDLHCGACR (UniProt Q9Y2B0),-0.272,-0.187
DDX52_Q9Y2R4_342_TGFRDQLASIFLACTSHK (UniProt Q9Y2R4),0.00973,0.189
CYB5R4_Q7L1T6_278_CQLISK (UniProt Q7L1T6),-0.0627,-0.00326
DDX17_Q92841_319_CTYLVLDEADRMLDMGFEPQIR (UniProt Q92841),0.023,-0.374
DIAPH3_Q9NSV4_663_IRPHEMTENCFWIK (UniProt Q9NSV4),-0.0626,-0.468
CTSG_P08311_142_AQEGLRPGTLCTVAGWGR (UniProt P08311),-0.0347,-0.0423
COPB1_P53618_248_CIYNLLQSSSPAVKYEAAGTLVTLSSAPTAIK (UniProt P53618),0.0928,0.0416
DENND4A_Q7Z401_952_GSADCLPK (UniProt Q7Z401),-0.312,0.101
DDX5_P17844_170_TLSYLLPAIVHINHQPFLERGDGPICLVLAPTR (UniProt P17844),0.236,0.565
DBR1_Q9UK59_36_RGPGPVDLLLCCGDFQAVR (UniProt Q9UK59),0.0792,-0.183
CSDE1_O75534_657_FQLCVLGQNAQTMAYNITPLR (UniProt O75534),0.223,0.2
DNAJA3_Q96EY1_236_EFTVNIMDTCER (UniProt Q96EY1),-0.1,-0.195
CORO1A_P31146_332_GLEVNKCEIAR (UniProt P31146),-0.447,-1.1
CSMD2_Q7Z408-3_2_CDAHLR (UniProt Q7Z408),0.077,-2.14

Target,probe-labelled cysteine peptide fold change (10 µM),probe-labelled cysteine peptide fold change (50 µM)
DNMT1_P26358_1339_ACQLSVVVDDKK (UniProt P26358),-0.133,-1.16
DIS3L2_Q8IYB7_196_LSVCVSEK (UniProt Q8IYB7),-0.124,0.0776
CSE1L_P55060_61_VCASVTFK (UniProt P55060),-0.071,0.0214
CPNE8_Q86YQ8_196_SNEDGSFTICHK (UniProt Q86YQ8),0.205,0.413
CRIP1_P50238_56_TLTSGGHAEHEGKPYCNHPCYAAMFGPK (UniProt P50238),-0.447,-1.41
DDX20_Q9UHI6_98_CGLDLIVQAK (UniProt Q9UHI6),-0.0986,-0.579
CPSF1_Q10570_1102_IELQEWEHVTCMK (UniProt Q10570),0.0314,-0.201
DNMT1_P26358_353+356_CIQCGQYLDDPDLK (UniProt P26358),0.138,-0.0723
DHRS4L2_Q6PKH6_86_KQQNVDQAVATLQGEGLSVTGTVCHVGK (UniProt Q6PKH6),0.254,-0.306
CTDP1_Q9Y5B0_277_ILSRDECIDPFSK (UniProt Q9Y5B0),-0.0626,-0.31
DIAPH2_O60879_775_NEYDDLCEPEQFGVVMSSVK (UniProt O60879),-0.117,0.261
CRELD2_Q6UXH1_166_QGDGSCR (UniProt Q6UXH1),-0.195,-0.265
CMIP_Q8IY22_363_NGCQQPCDR (UniProt Q8IY22),-0.29,-1.18
DCAF13_Q9NV06_215_FNPIETFLLGSCASDR (UniProt Q9NV06),0.105,-0.0461
CRELD2_Q6UXH1_120_SEYPDLFEWFCVK (UniProt Q6UXH1),0.199,-0.0635
COPG1_Q9Y678_440_ETGLSHLCEFIEDCEFTVLATR (UniProt Q9Y678),0.0873,0.125
COMT_P21964_241_GSSCFECTHYQSFLEYR (UniProt P21964),0.0648,-0.0597
CORO7_P57737_790_TECDVREVELMR (UniProt P57737),-0.178,-0.995
DDX50_Q9BQ39_242_LSVACFYGGTSYQSQINHIR (UniProt Q9BQ39),0.333,-0.294
CRTAP_O75718_273_DFYLSIADHYVEVLECK (UniProt O75718),-0.146,1.08
CNNM4_Q6P4Q7_220_IVQNCGTEK<|>CNNM2_Q9H8M5_293_IVQNCGTEK (UniProt Q9H8M5+Q6P4Q7),-0.2,-0.279

Target,probe-labelled cysteine peptide fold change (10 µM),probe-labelled cysteine peptide fold change (50 µM)
DDX24_Q9GZR7_570_IHCETDEK (UniProt Q9GZR7),-0.15,0.261
CTR9_Q6PD62_196_TNPGCPAEVR (UniProt Q6PD62),-0.0165,-0.0939
COLGALT1_Q8NBJ5_283_QAEVQMYVCNK (UniProt Q8NBJ5),0.265,0.751
CRYL1_Q9Y2S2_125_VILSSSTSCLMPSK (UniProt Q9Y2S2),-0.0791,-0.537
DDAH2_O95865_11_CSHALIR (UniProt O95865),0.0326,0.0102
DHX16_O60231_932_VEVGLSSCQGDYIR (UniProt O60231),-0.184,0.119
DDHD2_O94830_470_ESEFCSSSNTR (UniProt O94830),-0.28,-0.538
DHX9_Q08211_608+612_KDKDDDGGEDDDANCNLICGDEYGPETR (UniProt Q08211),-0.761,-0.243
DGLUCY_Q7Z3D6_265_APPGCLTPER (UniProt Q7Z3D6),-0.239,-0.427
DGKE_P52429_167_TVHDECMK (UniProt P52429),-0.082,-0.168
CTNNB1_P35222_466_AGDREDITEPAICALR (UniProt P35222),0.16,1.07
DLGAP5_Q15398_129_YRPDMPCFLLSNQNAVK (UniProt Q15398),-0.0877,-1.31
CUL9_Q8IWT3_76_AEHILMWLSAPEVYANCPGLLGER (UniProt Q8IWT3),0.0237,-0.0123
CTSH_P09668_272_TGIYSSTSCHK (UniProt P09668),0.176,-0.114
DENND3_A2RUS2_1094_DTSTSFLAFQLLPEEEQLWAACAGR (UniProt A2RUS2),1.07,1.16
COQ8B_Q96D53_508_AHIACR (UniProt Q96D53),-0.221,-1.08
DHX30_Q7L2E3_673_GEPGGILCFLPGWQEIK (UniProt Q7L2E3),0.357,0.169
DENND3_A2RUS2_801_TECDLWHLMVK (UniProt A2RUS2),-0.103,-0.116
DDX55_Q8NHQ9_161_AEGLDLASCVR (UniProt Q8NHQ9),0.187,0.31
DDX10_Q13206_196_INNINILVCTPGR (UniProt Q13206),0.0926,0.195
DDX27_Q96GQ7_248_ACIPVGLLGK (UniProt Q96GQ7),0.238,-0.122

Target,probe-labelled cysteine peptide fold change (10 µM),probe-labelled cysteine peptide fold change (50 µM)
DHX8_Q14562_1108_AICSGFFR (UniProt Q14562),-0.267,0.29
DLEC1_Q9Y238_256_LEDSCR (UniProt Q9Y238),0.773,1.66
CTSZ_Q9UBR2_164_DQECDK (UniProt Q9UBR2),-0.0913,-0.207
DHX30_Q7L2E3_346_RPCTIQVPEPILR (UniProt Q7L2E3),-0.647,-1.7
DDX5_P17844_191_ELAQQVQQVAAEYCR (UniProt P17844),0.115,-0.161
COA7_Q96BR5_187_ACDLGHIWACANASR (UniProt Q96BR5),0.0578,0.0556
DCAF6_Q58WW2_513_GIGSHCK (UniProt Q58WW2),-0.205,-0.361
CSRP1_P21291_25_TVYFAEEVQCEGNSFHK (UniProt P21291),2.29e-05,-0.0826
CPSF3_Q9UKF6_626_RLEIMLQDIFGEDCVSVK (UniProt Q9UKF6),-0.0218,0.198
DCTD_P32321_60_IVGIGYNGMPNGCSDDVLPWR (UniProt P32321),0.155,-0.179
CNN2_Q99439_215_CASQVGMTAPGTR (UniProt Q99439),-0.0958,-0.449
DCAF12_Q5T6F0_253_EDTNPDNCK (UniProt Q5T6F0),-0.303,-0.538
CUL7_Q14999_952_CQQGGIDTR (UniProt Q14999),-0.417,-0.0198
DIAPH1_O60610_1227_KAGCAVTSLLASELTK (UniProt O60610),-0.218,-1.27
CRYZ_Q08257_45_VHACGVNPVETYIR (UniProt Q08257),0.0503,-0.01
DDX17_Q92841_166+199_GGDVCPKPVFAFHHANFPQYVMDVLMDQHFTEPTPIQCQGFPLALSGR (UniProt Q92841),-0.28,-1.05
DCAF12L1_Q5VU92_150_LAQDQQGCGIHAIELNPSK (UniProt Q5VU92),-0.214,-0.239
DEF6_Q9H4E7_266_GIIPLDAHCCVEVLPDRDGKR (UniProt Q9H4E7),0.106,-0.227
